Results taken from PubChem BioAssay AID651997 (Sanford-Burnham Center for Chemical Genomics, 2013).
Hit rate of the full screen: of about 2,400 compounds, about 700 (29%) were called active. Only a sample is shown. A number with no mark means an inactive call.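 Rule for the calls: active = inhibition of at least 50%; inactive = the rest.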

target: G-protein coupled receptor 183 (Homo sapiens) (UniProt P32249); experiment: repeat testing of EBI2 arrestin blockers – cell-based, single concentration, luminescence, 7a,25-OHC stimulation, confirmation (AID 651997); settings: EBI2 beta-arrestin luminescence, 7a,25-OHC antagonism; at 5 µM; stronger effect = higher value
Sequence (P32249 whole entry, looked up): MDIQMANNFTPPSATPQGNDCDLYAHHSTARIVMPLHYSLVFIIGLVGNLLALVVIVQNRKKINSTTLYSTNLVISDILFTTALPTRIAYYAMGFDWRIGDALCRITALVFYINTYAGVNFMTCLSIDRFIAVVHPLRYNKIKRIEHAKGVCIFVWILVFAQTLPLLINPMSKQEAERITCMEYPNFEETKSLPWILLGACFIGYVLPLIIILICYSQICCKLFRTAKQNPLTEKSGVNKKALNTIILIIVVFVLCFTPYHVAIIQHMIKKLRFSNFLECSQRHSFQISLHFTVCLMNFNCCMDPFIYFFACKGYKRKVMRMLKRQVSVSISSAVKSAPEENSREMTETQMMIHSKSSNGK

Q: How did the inhibition turn out when `O=C(C(c1ccccc1)c1ccccc1)N1CCN(CC(O)COc2ccccc2)CC1` (stereo not given) was run?
A: The inhibition was 15.3%.

Q: For `CCOc1ccc(C(C)=O)cc1COC(=O)c1cnc(Cl)c(Cl)c1`, which inhibition is on record?
A: Its inhibition is 14.3%.

Q: `Cc1cc(Cl)c2oc(C(=O)N3CCC(O)(c4ccccc4)CC3)c(C)c2c1` was tested. Which inhibition did it give?
A: The inhibition was 43.3%.

Q: For `Cc1cccc(N=C2NC(=O)/C(=C/c3cn(C)c4ccccc34)S2)c1`, which inhibition is on record?
A: Its inhibition is 33.9%.

Q: How did the inhibition turn out when `O=C(NCCCc1ccccc1)C1CCC(=O)N(CCc2ccc(Cl)cc2)C1` (stereo not given) was run?
A: Its inhibition is 41.6%.

Q: `Cc1nc2ccc(C(=O)N3CCN(c4ccccc4)CC3)cc2s1` was tested. Which inhibition did it give?
A: Its inhibition is 40.5%.

Q: With `O=C(COc1ccc(Cl)cc1)N1CCN(c2cccc(C(F)(F)F)c2)CC1` as the molecule, how does the inhibition read?
A: The inhibition was 68% (active).

Q: Which inhibition does the source give for `Cc1cccc(N2CCN(C(=O)c3cc4c(=O)[nH]c5ccccc5c4n3C)CC2)c1C` here?
A: Its inhibition is 75.1% (active).

Q: For `Cc1ccc(OCC(=O)N2CCN(S(=O)(=O)c3ccc(Cl)s3)CC2)cc1C`, which inhibition is on record?
A: Its inhibition is 79% (active).

Q: How did the inhibition turn out when `Cc1cccc(OCC(O)CN2CCN(S(=O)(=O)c3ccc(C)cc3C)CC2)c1` (stereo not given) was run?
A: The inhibition was 35.6%.

Q: How did the inhibition turn out when `CC(=O)/C(=N\Nc1ccc(Cl)cc1Cl)Sc1cccc2cccnc12` was run?
A: Its inhibition is 43.2%.

Q: Which inhibition does the source give for `CCC(c1nnc(SCC(=O)NNC(=O)c2ccccc2)n1Cc1ccccc1)N(C)C` (stereo not given) here?
A: Its inhibition is 35.9%.

Q: Which inhibition does the source give for `COc1ccc(Nc2cc(Sc3ccc(OC)cc3)ncn2)cc1` here?
A: The inhibition was 25.1%.

Q: For `COc1cc(/C=C(\C#N)C(=O)Nc2ccc3ccccc3c2)c([N+](=O)[O-])cc1OC`, which inhibition is on record?
A: Its inhibition is 48.2%.

Q: With `COc1ccc(/C=N/N=C/c2c[nH]c(=O)c(C#N)c2Nc2ccccc2)cc1` as the molecule, how does the inhibition read?
A: Its inhibition is 79.2% (active).

Q: With `CCOC(=O)N1CCN(C(=O)CSc2ccc(Cl)cc2)CC1` as the molecule, how does the inhibition read?
A: The inhibition was 80.2% (active).

Q: For `Cc1cs/c(=N\N=C\c2ccc(O)cc2)n1Cc1ccco1`, which inhibition is on record?
A: The inhibition was 34.7%.

Q: How did the inhibition turn out when `Cc1ccc(-n2ncc3c(=O)n(-c4ccc(C)c(C)c4)c(-c4ccco4)nc32)cc1` was run?
A: The inhibition was 16.7%.

Q: Which inhibition does the source give for `Cc1ccc(S(=O)(=O)N2CCN(CC(=O)N/N=C/c3ccc(Br)s3)CC2)cc1` here?
A: The inhibition was 41.9%.

Q: Which inhibition does the source give for `CC(C)Cn1c(N2CCN(C(=O)/C=C/c3ccccc3)CC2)nc2ccccc21` here?
A: Its inhibition is 41.6%.
